Data published in PubChem BioAssay (Tox21).
Inconclusive results are not listed. Active and inactive are the calls of the source. The call rests on the fitted dose curve; in most records, active means well fitted curve in the direction sought with a large enough effect in the repeat runs; inconclusive means weak or mixed curves; inactive means no such curve, though single readings can be large; an effect the other way counts as inactive or inconclusive.

How the values were obtained:
[1] = A CellTox Green Cytotoxicity Assay to monitor cytotoxicity in HEK293 cells - 40 hour (AID 1224871); further: nearly all actives have a fitted effect of over 45% in size; further: potency means the concentration at half of the fitted maximal effect
Outline: (§1)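 Each value comes from one timepoint of a single continuous run in which HEK293 cells with CellTox Green were exposed to compound for up to 40 h at 37 C, dye fluorescence rising with cell death.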

[2] = qHTS RealTime-Glo MT Cell Viability Assay in HEK293 cells - 16 hour (AID 1224872); further: nearly all actives have a fitted effect of over 50% in size; further: potency means the concentration at half of the fitted maximal effect; on activity change, negative = cytotoxicity: top concentration of the series differs between compounds
Outline: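 Homogeneous bioluminescent viability format in HEK293 cells (600 cells/well). Following 5 h at 37 C/5% CO2, 23 nL compound was pintooled; the signal was measured repeatedly during 40 h incubation.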

[3] = qHTS RealTime-Glo MT Cell Viability Assay in HepG2 cells - 8 hour (AID 1224873); further: nearly all actives have a fitted effect of over 55% in size
Outline: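 Real-time viability: cells seeded at 600 per well together with NanoLuc and cell-permeant prosubstrate, compounds added after 5 h incubation. Luminescence tracked at 0, 8, 16, 24, 32 and 40 h of exposure.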

[4] = qHTS RealTime-Glo MT Cell Viability Assay in HEK293 cells - 40 hour (AID 1224874); conditions: RealTime-Glo luminescence; max response: hits give low values; further: nearly all actives have a fitted effect of over 50% in size; further: potency means the concentration at half of the fitted maximal effect
Outline: (§2)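 qHTS format; HEK293 cells with NanoLuc/prosubstrate reagent, 37 C/5% CO2 for 5 h pre-dosing; compounds 23 nL in DMSO; luminescence at each time point reflects viable cells.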

[5] = A CellTox Green Cytotoxicity Assay to monitor cytotoxicity in HEK293 cells - 24 hour (AID 1224875); further: series mostly up to about 77 µM; nearly all actives have a fitted effect of over 45% in size
Outline: as §1

[6] = qHTS RealTime-Glo MT Cell Viability Assay in HepG2 cells - 32 hour (AID 1224877); further: nearly all actives have a fitted effect of over 55% in size
Outline: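 Cell number in HepG2 cultures estimated from NanoLuc luminescence generated by metabolic reduction of a prosubstrate by living cells. The homogeneous, nonlytic format allowed repeated reads at 0, 8, 16, 24, 32 and 40 h of compound exposure.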

[7] = qHTS RealTime-Glo MT Cell Viability Assay in HEK293 cells - 0 hour (AID 1224880); further: top concentration of the series differs between compounds; nearly all actives have a fitted effect of over 45% in size
Outline: as §2

[8] = A CellTox Green Cytotoxicity Assay to monitor cytotoxicity in HepG2 cells - 16 hour (AID 1224876); further: nearly all actives have a fitted effect of over 45% in size
Outline: (§3)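 Continuous culture of HepG2 cells with a membrane-impermeant DNA dye; rising fluorescence marks dead cells. Compound exposure lasted up to 40 h at 37 C, with reads every 8 h from 0 h.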

[9] = A CellTox Green Cytotoxicity Assay to monitor cytotoxicity in HepG2 cells - 24 hour (AID 1224878); further: nearly all actives have a fitted effect of over 45% in size
Outline: as §3

[10] = A CellTox Green Cytotoxicity Assay to monitor cytotoxicity in HepG2 cells - 40 hour (AID 1224879); further: nearly all actives have a fitted effect of over 40% in size; further: potency means the concentration at half of the fitted maximal effect
Outline: as §3
On the % scale 0 is the no-effect control and ±100 the full control effect.

CC1(C)C(=O)N(Br)C(=O)N1Cl
inactive: Potency [1] | Potency [2] | Potency [3] | max response [4] 8.13% | Potency [5] | Potency [6] | Potency [7]

CC1=C(/C=C/C(C)=C\C=C\C(C)=C\C(=O)O)C(C)(C)CCC1
inactive: Potency [2] | Potency [3] | max response [4] -21.3% | Potency [8] | Potency [9] | Potency [7]
active: Potency [1] 49 µM

CCCCC(=O)O[C@]1(C(=O)CO)CC[C@H]2[C@@H]3CCC4=CC(=O)CC[C@]4(C)[C@H]3[C@@H](O)C[C@@]21C
inactive: Potency [1] | Potency [2] | max response [4] -24% | Potency [5] | Potency [8] | Potency [6] | Potency [9] | Potency [10]

C=C(C)C(=O)OCCOC(=O)CC(C)=O
inactive: Potency [1] | Potency [2] | max response [4] 1.19% | Potency [5] | Potency [8] | Potency [6] | Potency [9] | Potency [10] | Potency [7]

O=C(CCCN1CCC(O)(c2ccc(Br)cc2)CC1)c1ccc(F)cc1
inactive: Potency [1] | Potency [3] | Potency [5] | Potency [7]
active: Potency [2] 9.52 µM | Potency [4] 10.7 µM | Potency [10] 23.9 µM

CN1CCCN=C1/C=C/c1cccs1
inactive: Potency [1] | Potency [2] | max response [4] 5.88% | Potency [5] | Potency [8] | Potency [6] | Potency [9] | Potency [10] | Potency [7]

O=C(OCCOCCO)c1ccccc1Nc1cccc(C(F)(F)F)c1
inactive: Potency [2] | Potency [3] | Potency [5] | Potency [6] | Potency [7]
active: Potency [1] 2.39 µM

CC(C)(C)CC(C)(C)c1ccc(OCCO)cc1
inactive: Potency [3] | Potency [8] | Potency [6] | Potency [10] | Potency [7]
active: Potency [1] 48.7 µM | Potency [2] 6.88 µM | Potency [4] 4.87 µM

CNC(=S)NC
inactive: Potency [1] | Potency [2] | Potency [3] | Potency [5] | Potency [8] | Potency [6] | Potency [9] | Potency [7]

NC(=O)Nc1ccc(Cl)cc1
inactive: Potency [1] | Potency [2] | Potency [3] | max response [4] -8.17% | Potency [5] | Potency [6] | Potency [7]

COC(=O)CC(=O)C(C)(C)C
inactive: Potency [1] | Potency [2] | Potency [3] | Potency [5] | Potency [8] | Potency [6] | Potency [9] | Potency [10] | Potency [7]

CCCOc1ccc(S(=O)(=O)N2CCN(CC)CC2)cc1-c1nc2c(CC)n(Cc3ccccn3)nc2c(=O)[nH]1
inactive: Potency [1] | Potency [2] | Potency [3] | Potency [5] | Potency [8] | Potency [6] | Potency [7]

CC1CN(c2cc3c(cc2F)c(=O)c(C(=O)O)cn3-c2ccc(F)cc2F)CCN1 (configuration not stated)
inactive: cytotoxicity increase [1] -7.27% [at 6.97 µM] | activity change, negative = cytotoxicity [2] 6.7% [at 6.97 µM] | max response [4] 2.82% | activity change [5] -1.61% [at 6.97 µM, hits give high values] | cytotoxicity increase [8] 0.798% [at 6.97 µM] | activity change, negative = cytotoxic [6] 0.449% [at 6.97 µM] | cytotoxicity [9] -0.333% [at 6.97 µM] | cytotoxicity increase [10] 1.74% [at 6.97 µM] | activity change, negative = cytotoxicity [7] 15.1% [at 6.97 µM]

Cc1cc(S(=O)(=O)O)ccc1N=Nc1c(O)ccc2ccccc12
inactive: Potency [1] | Potency [2] | max response [4] -12.7% | Potency [5] | Potency [8] | Potency [6] | Potency [9] | Potency [10] | Potency [7]

Oc1cc(O)c(Cl)cc1Cl
inactive: Potency [1] | Potency [2] | max response [4] 17.2% | Potency [5] | Potency [8] | Potency [6] | Potency [9] | Potency [10] | Potency [7]

OC/C(Br)=C(\Br)CO
inactive: Potency [1] | Potency [2] | Potency [3] | max response [4] 0.37% | Potency [8] | Potency [6] | Potency [10] | Potency [7]
